Test results from the supplement of paper PMC6555819.

What was measured:
Assay in all cases: PBM binding z-score (relative to random genomic background probes); higher = stronger binding; sequences stand for … in GC…GCGATTGACAGCGTAGAATGAAGG
[1] = system: RARb homodimer (NR concentration 270 nM)
Method in brief: (§1)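 Random background probes are the reference for binding z-scores. These scores derive from regression-normalized fluorescence on custom Agilent 4×180K protein-binding microarrays incubated 1 h with ligand-free nuclear receptor dimers. Binding was detected with antibodies against each partner (one per run).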

[2] = system: RARg:RXRa (NR concentration 270 nM, RXRa partner concentration 90 nM)
Method in brief: as §1

[3] = system: RARg homodimer (NR concentration 270 nM)
Method in brief: as §1

[4] = system: RXRa DBDmut IVT, anti-RXR (DBD mutation: RXRa K156A/R161A, NR concentration 90 nM)
Method in brief: as §1

[5] = system: RXRa homodimer (NR concentration 180 nM)
Method in brief: as §1

[6] = system: THRa:RXRa (NR concentration 90 nM, RXRa partner concentration 90 nM)
Method in brief: as §1

[7] = system: THRa homodimer (NR concentration 90 nM)
Method in brief: as §1

[8] = system: VDR homodimer (NR concentration 270 nM)
Method in brief: as §1

Row | Sequence | PBM binding z-score [1] | PBM binding z-score [2] | PBM binding z-score [3] | PBM binding z-score [4] | PBM binding z-score [5] | PBM binding z-score [6] | PBM binding z-score [7] | PBM binding z-score [8]
1 | CCGAGTAGGTTACGAGGGGGCATTCAGTGCGAAT | 2.12 | 3.18 | 2.54 | 1.15 | 2.18 | 3.83 | 0.272 | 3.79
2 | TCATATAGGTAATCAGGTGAAAGTCCGTAAGTTA | 0.773 | 0.361 | 0.3 | 1.52 | 0.885 | 1.82 | 1.51 | 0.521
3 | CGAACTAGGTCACCAGGACAGTGACGAGGTTGGA | 3.61 | 4.59 | 5.52 | 1.22 | 3.43 | 3.55 | 1.99 | 0.698
4 | CTATGTAGGTTAAGGGGGTCTTTCAGTTTGAAAG | 1.69 | 1.56 | 1.25 | 0.662 | 1.48 | 1.94 | 0.841 | 1.31
5 | CCGAGTAGGTTACGAGGGGGCAATCAGTGCGAAT | 2.19 | 3.42 | 2.54 | 1.02 | 2.13 | 3.65 | 0.431 | 2.8
6 | CGAACCAGGTCACCAGGACAGTGAAGAGGTTGGA | 3.59 | 5.06 | 5.35 | 2.04 | 4.73 | 3.94 | 2.77 | 1.62
7 | TAGCCTAAGTCATGGGCCAGTATACCACGCGAAC | 0.0501 | 0.0528 | 0.13 | -0.416 | 0.289 | -0.0695 | -0.257 | -0.135
8 | ATATGTAGGTTAGGGTCTTTCAGAAAGTAGGGAA | 0.963 | 0.711 | 0.651 | 0.741 | 0.743 | 1.51 | 1.22 | 0.739
9 | CGTTCAAGGTCATAGGAGGTCAGTGAAGACAGAT | 5.77 | 7.11 | 7.22 | 4.47 | 6.46 | 5.23 | 3.63 | 5.25
10 | TCGAGTAGGTTACTGGGGCATTCAGGGATGAAGA | 0.974 | 0.621 | 0.564 | 0.0231 | 0.761 | 1.83 | -0.116 | -0.285
11 | CCTTACGGGCCACGAGGTTATAGCACGACGAGCG | 1.17 | 1.33 | 1.07 | -0.516 | 1.28 | 1.25 | 0.458 | 0.543
12 | CGTCCAAGGTCAGCAGGTCACTGAAAGCGACGTG | 5.25 | 7.24 | 7.65 | 2.86 | 6.51 | 4.32 | 2.37 | 1.88
13 | CCTAGTAGGTTACGAGGGGGCATTCAGTGCGAAT | 2.39 | 3.44 | 2.96 | 1.47 | 2.43 | 3.91 | 0.978 | 3.98
14 | ACTTACGGGTCAACGACGTTATAGCACGCGTATA | 2.87 | 5.07 | 4.51 | 1.59 | 5.19 | 2.68 | 0.369 | 0.841
15 | ATCGAAAGGTGGACGAGGTGAGTATACACCGTTT | 0.375 | 0.545 | 0.833 | -0.461 | 0.799 | 1.77 | 0.434 | -0.347
16 | CGTCCAAGGTCATACGAGGTCAGTGAAGACAGAT | 5.34 | 7.02 | 7.58 | 4.29 | 6.94 | 5.39 | 4.43 | 5.82
17 | CATACCGGGTCAGCTAGGCCAGAGTAGGGACGGC | 2.34 | 3.47 | 3.83 | -0.0713 | 3 | 2.53 | 0.906 | 0.395
18 | CCGAGTAGGTTTCGAGGGGGCATTCAGTGCGAAT | 1.58 | 1.89 | 1.17 | 1.67 | 1.19 | 2.37 | 0.874 | 3.52
19 | CGTCTAAGTTCAAGGTAACGTAACAGAAAGCAGC | 2.51 | 3.53 | 4.06 | 4.62 | 2.82 | 3.09 | 2.02 | 3.41

Row | Sequence | PBM binding z-score [1] | PBM binding z-score [2] | PBM binding z-score [3] | PBM binding z-score [4] | PBM binding z-score [5] | PBM binding z-score [6] | PBM binding z-score [7] | PBM binding z-score [8]
20 | TCTCGGAGGACACGAAGGTCAAAGCTTTCCAGAG | 4.15 | 4.3 | 4.3 | 1.15 | 3.26 | 3.4 | 1.44 | 2.67
21 | CCTACTGGGCCAAAAATGTCATTGATGCCGATAA | -0.0192 | -0.247 | 0.087 | -0.297 | -0.234 | -0.288 | -0.816 | -0.383
22 | ATCCAAAGGTCGAGGTGAGTATAGAGAAAGGGAA | 3.21 | 4.69 | 4.83 | 1.19 | 5.1 | 3.07 | 1.07 | 1.09
23 | CCTACTGGGCCAAGGTCATAGATCAGTCAAAGCA | 3.17 | 3.62 | 2.88 | 0.741 | 3.51 | 3.38 | 2.25 | 1.92
24 | CGTCCAAGGTAAGAGAGGTCAGTGAATGCCGAGT | 3.65 | 2.87 | 3.04 | 0.742 | 2.46 | 2.91 | 1.13 | 1.93
25 | ACTATCAGGCCAAGGGTCACTCAAGATTAGTCCG | 3.89 | 4.3 | 3.73 | 1.23 | 4.05 | 3.35 | 0.937 | 1.45
26 | CAAACTAGGTCAAAGGTCAAAGTTGAGCCAACCA | 5.46 | 9.07 | 7.7 | 3.35 | 10.5 | 4.95 | 1.92 | 3.15
27 | CTATGTAGGTTAAGGGGGTCATTCTGTTTGAAAG | 3.79 | 4.83 | 3.82 | 2.56 | 5.51 | 3.69 | 2.09 | 4.58
28 | CAATCTAGGTCACGAAAGGTCAAAGTCGAATGAC | 5.85 | 8.09 | 8.64 | 2.58 | 8.63 | 5.02 | 3.08 | 3.66
29 | TCGAGTAGGTTGCGGGGGCATTCAGGGATGAAGA | 1.73 | 2.24 | 1.59 | 1.94 | 1.5 | 3.75 | 2.35 | 3.45
30 | TCTAGCTGGTCACGGAGGTCACACACGACGGGTA | 4.17 | 4.88 | 5.01 | 0.665 | 5.01 | 3.67 | 2.27 | 2.72
31 | CATACTAGGTCAAAGGTCAAAGTCGAGCCAACCA | 5.51 | 8.9 | 7.33 | 3.12 | 9.95 | 4.98 | 2.11 | 3.51
32 | CCGAGTAGGGTACGAGGGGGCATTCAGTGCGAAT | 1.62 | 1.87 | 1.59 | 1.73 | 1.03 | 2.64 | 0.475 | 4.03
33 | CCTACTGGGCCAAAGGTCAGTGATTCCAATGCTC | 4.33 | 4.71 | 4.48 | -0.00245 | 4.48 | 2.35 | 0.381 | 0.516
34 | TCTTGTAGATCAAAGGTCAAGAAAGCCGAAGCCT | 4.47 | 5.63 | 5.37 | 0.913 | 7.17 | 3.42 | 0.378 | 0.514
35 | ATATCTAGGTAAAAGTTCAGTGAATCCCGAGGAT | 2.58 | 2.11 | 2.05 | 0.832 | 1.62 | 1.38 | 0.52 | 2.01
36 | TGAATGAGGTTTAAGATCAGGGAACGTGGCGTCG | -0.403 | 0.0866 | 0.0198 | -0.0681 | 0.388 | 0.0282 | -0.624 | -0.231
37 | ATCTCTAGGTAAATGTTCAGTGAATCCCGAGGAT | -0.29 | 0.459 | 0.485 | -0.155 | 0.162 | 0.097 | 0.171 | -0.0904
38 | CGAACTAGGTCAACGGACAGTGAAAGGCGACGTA | 2.82 | 4.11 | 4.8 | 1.34 | 3.39 | 2.36 | 0.45 | 0.394

Row | Sequence | PBM binding z-score [1] | PBM binding z-score [2] | PBM binding z-score [3] | PBM binding z-score [4] | PBM binding z-score [5] | PBM binding z-score [6] | PBM binding z-score [7] | PBM binding z-score [8]
39 | ATATGTAGGTTAGTGTCATTCAGAAAGTAGGGAA | 1.31 | 1.14 | 1.06 | 0.868 | 0.992 | 0.837 | 0.558 | 0.794
40 | ACTAGCAGGCCAAGAGTCACTCAAGATTAGTCCG | 0.0309 | 0.304 | 0.413 | -0.426 | 0.599 | 0.162 | -0.533 | -0.0236
41 | CGAACTAGGTCAAAGGCCAGTGAAAGGCGACGTA | 3.16 | 4.37 | 4.81 | 1.49 | 3.62 | 2.42 | 0.00822 | -0.206
42 | CGTCAAAGTTCTAGGTAACGTAACAGAAAGCAGC | -0.287 | 0.0968 | 0.323 | 0.31 | 0.135 | 0.719 | 0.349 | -0.0157
43 | TAGCCTAGGTCATGCGGGTCAGTATAGTGTCGGC | 4.27 | 4.91 | 4.9 | 1.07 | 4.2 | 3.75 | 1.35 | 2.26
44 | ATACCAAGGTTATCGTGAGGTCGTTGATACTAAC | 2.36 | 4.49 | 2 | 2.26 | 3.2 | 4.2 | 2.91 | 3.67
45 | CGAACTAGGTCAAAGGACAGTGAGAGGCGACGTA | 3.04 | 3.93 | 4.52 | 1.67 | 3.04 | 2.62 | 0.63 | 0.723
46 | GATCCAGGGTCAGCTAGAGGCCAGAGTATGGAAA | 3.27 | 6.7 | 4.6 | 0.756 | 4.34 | 3.09 | -0.172 | 0.674
47 | ATCGAAAGGTCGAAGGTGAGTACACCCACCCGAA | 2.79 | 4.39 | 4.08 | 1.13 | 4.96 | 2.54 | -0.0194 | 2.07
48 | CCGAGTAGGTTACGGGGGGGCATTCAGTGCGAAT | 3.09 | 4.41 | 4.19 | 2.7 | 2.73 | 4.4 | 3.04 | 4.76
49 | CTATGTAGGTTAAGGGGGTCACTCAGTTTGAAAG | 3.95 | 5.13 | 3.79 | 1.85 | 5.58 | 3.79 | 2.06 | 5.29
50 | GCTAGTTGGTCAGTAAATGGTCACACACCGGTCG | 1.28 | 0.401 | 0.586 | 0.286 | 0.551 | -0.021 | -0.105 | 0.116
51 | ATATGTAGGTTATGGTCATTCAGAAAGTAGGGAA | 1.22 | 1.16 | 1.22 | 0.958 | 1.32 | 1.05 | 0.5 | 0.656
52 | CGTCCAAGGTCAACAGGTCAGTGAAAGCGACGTG | 5.3 | 7.26 | 7.37 | 3.65 | 6.49 | 4.23 | 2.98 | 2.51
53 | TCTAGTAGGTTACGGGGGCATTCAGGGATGAAGA | 2.73 | 3.98 | 3.21 | 2.95 | 3.28 | 4.01 | 2.2 | 3.82
54 | CGAACTAGGTCACCAGGCCAGTGAAGAGGTTGGA | 3.33 | 4.61 | 5.11 | 1.05 | 3.21 | 2.98 | 0.969 | 0.372
55 | CCTAGTAGGTTATGGGGCATTCAGGCAACGGTGA | 0.8 | 0.878 | 0.852 | -0.581 | 0.835 | 0.719 | 0.289 | 0.0809
56 | TCATATAGGTAATAAAGGTGAAAGTCGGCATCTA | 1.76 | 1.51 | 0.992 | 1.83 | 2.06 | 1.59 | 0.669 | 0.491
